Reference: PubChem BioAssay AID1159580 (chemical genetic matrix, 2015)
Several values for one entry are separate records, joined by “and”; a condition that tells them apart may be missing. Equal entries are not always repeated. Hit rate of the full screen: of about 5,500 compounds, about 2,000 (36%) were called active. About 18% were inconclusive and are not listed. Rule as the data show it: active = normalized growth mostly below about 0.91 (no sharp cut-off); inconclusive = no clear call, values can overlap the other calls; inactive = mostly above about 0.92. Some of the results follow.

Assay: chemical genetic growth profiling, strain panel (AID 1159580);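 also: tested at 20 µM; growth read once vehicle control cultures reached saturation at 30 °C; 1 = growth at the plate median or of vehicle wells; lower values mean less growth of the strain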
Settings: S. cerevisiae deletion strains, growth OD

Measured: normalized growth

Cc1c(N(C)C)c(=O)n(-c2ccccc2)n1C
inactive: locus YAL013W, strain DEP1, stronger effect = lower value 0.994 | locus YAL021C, strain ccr4, stronger effect = lower value 0.981 | locus YAL026C, strain drs2, stronger effect = lower value 0.977 | locus YAL030W, strain snc1, stronger effect = lower value 0.982 | locus YBL061C, strain skt5, stronger effect = lower value 1 | locus YBR009C, strain hhf1, stronger effect = lower value 0.976 | locus YBR021W, strain FUR4, stronger effect = lower value 1.01 | locus YBR023C, strain chs3, stronger effect = lower value 0.983 | locus YBR171W, strain sec66, stronger effect = lower value 0.987 | locus YBR229C, strain ROT2, stronger effect = lower value 0.978 | locus YBR231C, strain swc5, stronger effect = lower value 0.99 | locus YBR279W, strain paf1, stronger effect = lower value 0.996 | locus YCL011C, strain gbp2, stronger effect = lower value 1.01 | locus YCL016C, strain dcc1, stronger effect = lower value 0.993 | locus YCL029C, strain bik1, stronger effect = lower value 0.972 | locus YCL061C, strain MRC1, stronger effect = lower value 0.979 | locus YCL069W, strain vba3, stronger effect = lower value 1 | locus YCR088W, strain abp1, stronger effect = lower value 1 | locus YDL005C, strain med2, stronger effect = lower value 0.96 | locus YDL035C, strain GPR1, stronger effect = lower value 0.995 | locus YDL040C, strain nat1, stronger effect = lower value 0.991 | locus YDL074C, strain BRE1, stronger effect = lower value 0.984 | locus YDL101C, strain DUN1, stronger effect = lower value 0.983 | locus YDL134C, strain PPH21, stronger effect = lower value 0.997 | locus YDL185W, strain tfp1, stronger effect = lower value 0.962 | locus YDL192W, strain arf1, stronger effect = lower value 0.98 | locus YDR001C, strain nth1, stronger effect = lower value 0.994 | locus YDR069C, strain doa4, stronger effect = lower value 0.971 | locus YDR101C, strain arx1, stronger effect = lower value 0.99 | locus YDR137W, strain rgp1, stronger effect = lower value 0.986 | locus YDR150W, strain NUM1, stronger effect = lower value 0.993 | locus YDR159W, strain sac3, stronger effect = lower value 0.948 | locus YDR162C, strain NBP2, stronger effect = lower value 0.993 | locus YDR195W, strain ref2 0.934 | locus YDR297W, strain sur2, stronger effect = lower value 1 | locus YDR318W, strain mcm21, stronger effect = lower value 0.989 | locus YDR334W, strain swr1, stronger effect = lower value 0.987 | locus YDR335W, strain msn5, stronger effect = lower value 0.993 | locus YDR388W, stronger effect = lower value 0.998 | locus YDR392W, strain spt3, stronger effect = lower value 1 | locus YDR502C, strain sam2, stronger effect = lower value 0.999 | locus YEL003W, strain gim4, stronger effect = lower value 0.997 | locus YEL037C, strain rad23, stronger effect = lower value 0.998 | locus YEL061C, strain CIN8 (second series), stronger effect = lower value 1.01 | locus YEL061C, strain CIN8, stronger effect = lower value 0.996 | locus YER015W, strain faa2, stronger effect = lower value 0.995 | locus YER016W, strain bim1, stronger effect = lower value 0.999 | locus YER110C, stronger effect = lower value 0.981 | locus YER111C, strain swi4, stronger effect = lower value 0.983 | locus YER155C, strain BEM2 (second series), stronger effect = lower value 0.989 | locus YER155C, strain BEM2, stronger effect = lower value 0.995 | locus YER167W, strain BCK2, stronger effect = lower value 0.99 | locus YFR010W, strain ubp6, stronger effect = lower value 0.986 | locus YGL078C, strain dbp3, stronger effect = lower value 0.997 | locus YGL086W, strain mad1, stronger effect = lower value 1 | locus YGL167C, strain pmr1, stronger effect = lower value 0.982 | locus YGL173C, strain kem1, stronger effect = lower value 0.96 | locus YGL227W, strain vid30, stronger effect = lower value 0.984 | locus YGL240W, strain doc1, stronger effect = lower value 0.972 | locus YGL248W, strain PDE1, stronger effect = lower value 0.998 | locus YGL253W, strain hxk2, stronger effect = lower value 1.02 | locus YGR078C, strain PAC10, stronger effect = lower value 0.985 | locus YGR135W, strain pre9, stronger effect = lower value 0.991 | locus YGR229C, strain SMI1, stronger effect = lower value 0.992 | locus YGR252W, strain gcn5, stronger effect = lower value 1.1 | locus YHR013C, strain ard1, stronger effect = lower value 0.964 | locus YHR027C, strain rpn1, stronger effect = lower value 0.996 | locus YHR030C, strain SLT2, stronger effect = lower value 0.976 and 1.04 | locus YHR079C, strain IRE1 (second series), stronger effect = lower value 0.99 | locus YHR079C, strain IRE1, stronger effect = lower value 1.01 | locus YHR094C, strain hxt1, stronger effect = lower value 0.978 | locus YHR129C, strain ARP1, stronger effect = lower value 0.993 | locus YHR142W, strain chs7, stronger effect = lower value 1.02 | locus YHR200W, strain rpn10, stronger effect = lower value 0.999 | locus YIL066C, strain RNR3, stronger effect = lower value 0.992 | locus YIL073C, strain SPO22, stronger effect = lower value 0.923 | locus YIL125W, strain kgd1, stronger effect = lower value 0.99 | locus YIR030C, strain dcg1, stronger effect = lower value 0.99 | locus YJL092W, strain hpr5, stronger effect = lower value 1 | locus YJL095W, strain BCK1 (second series), stronger effect = lower value 0.997 | locus YJL095W, strain BCK1, stronger effect = lower value 0.966 and 1.04 | locus YJL115W, strain asf1, stronger effect = lower value 0.995 | locus YJL129C, strain trk1, stronger effect = lower value 0.983 | locus YJL134W, strain LCB3, stronger effect = lower value 0.997 | locus YJL154C, strain vps35, stronger effect = lower value 0.987 | locus YJL166W, strain qcr8, stronger effect = lower value 0.982 | locus YJL168C, strain set2, stronger effect = lower value 0.99 | locus YJL187C, strain SWE1 (second series), stronger effect = lower value 0.975 | locus YJR043C, strain POL32, stronger effect = lower value 0.986 | locus YJR066W, strain TOR1, stronger effect = lower value 0.972 | locus YJR075W, strain HOC1, stronger effect = lower value 0.997
